# Experimental data from the supplement of paper PMC8007513.
# Where a name gives a salt, the structure may show the parent alone. ± gives the standard error. Hit rate of the full screen: of about 1,300 compounds, about 130 (10%) showed an effect of 50% or more. This is one part of a sample in which strong results are shown more often than they occur.
# Tested on: Trichoderma virens ATCC 9645
# Assay: growth yield (OD600) with compound + IPBC relative to untreated control; higher = less growth inhibition
# Details: compound concentration: 100 uM, IPBC concentration: 200 ng/ml
# Procedure, shortened: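 Trichoderma virens ATCC 9645 spores, from potato dextrose agar plates grown for 7 days, were brought to 15,000 spores ml^−1 in potato dextrose broth and dispensed as 100 μl aliquots into 96-well plates. Each aliquot received library compounds at 100 μM final, with or without a biocide at 200 ng ml^−1, before growth at 30 °C and OD600 readings on a BioTek EL800 at 40 h and 72 h. Growth is expressed relative to the control containing neither agent and represents means of duplicate screens.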
SMILES,growth yield (40 h),growth yield (72 h)
CCOC1O[C@H]([C@@H](COCc2ccccc2)OCc2ccccc2)[C@H](OCc2ccccc2)[C@H]1O (stereo partly specified) [Tribenoside] + CCCCNC(=O)OCC#CI [3-iodo-2-propynyl butylcarbamate (IPBC)],75.4 ± 2.1%,88.1 ± 1.1%
CCCCC(CC)CN1CN(CC(CC)CCCC)CC(C)(N)C1 (stereo unspecified) [Hexetidine] + CCCCNC(=O)OCC#CI [3-iodo-2-propynyl butylcarbamate (IPBC)],28.6 ± 8.6%,91.1 ± 1.8%
Nc1ccc(/N=N/c2ccccc2)c(N)n1 [Phenazopyridine hydrochloride] + CCCCNC(=O)OCC#CI [3-iodo-2-propynyl butylcarbamate (IPBC)],7.15 ± 0.48%,13.5 ± 1.8%
CC(=O)OC1CN2CCC1CC2 (stereo unspecified) [Aceclidine Hydrochloride] + CCCCNC(=O)OCC#CI [3-iodo-2-propynyl butylcarbamate (IPBC)],80.85 ± 0.79%,86.84 ± 0.21%
C#C[C@]1(O)CC[C@H]2[C@@H]3CCc4cc(OC)ccc4[C@H]3CC[C@@]21C [Ethynylestradiol 3-methyl ether] + CCCCNC(=O)OCC#CI [3-iodo-2-propynyl butylcarbamate (IPBC)],87 ± 16%,88.9 ± 12%
CC(=C(CCO)SSCC1CCCO1)N(C=O)Cc1cnc(C)nc1N (stereo in doubt) [Fursultiamine Hydrochloride] + CCCCNC(=O)OCC#CI [3-iodo-2-propynyl butylcarbamate (IPBC)],104 ± 4.3%,102 ± 3.2%
CNS(=O)(=O)Cc1ccc2[nH]cc(CCN(C)C)c2c1 [Sumatriptan succinate] + CCCCNC(=O)OCC#CI [3-iodo-2-propynyl butylcarbamate (IPBC)],92 ± 11%,91.3 ± 7.7%
C1N2CN3CN1CN(C2)C3 [Methenamine] + CCCCNC(=O)OCC#CI [3-iodo-2-propynyl butylcarbamate (IPBC)],89 ± 1.3%,93.13 ± 0.84%
CC[C@H]1OC(=O)[C@H](C)[C@@H](O[C@H]2C[C@@](C)(OC)[C@@H](O)[C@H](C)O2)[C@H](C)[C@@H](O[C@@H]2O[C@H](C)C[C@H](N(C)C)[C@H]2O)[C@](C)(OC)C[C@@H](C)C(=O)[C@H](C)[C@@H](O)[C@]1(C)O [Clarithromycin] + CCCCNC(=O)OCC#CI [3-iodo-2-propynyl butylcarbamate (IPBC)],91.65 ± 0.79%,92.1%
CC(C)(C)NC(=O)[C@H]1CC[C@H]2[C@@H]3CC[C@H]4NC(=O)C=C[C@]4(C)[C@H]3CC[C@]12C [Finasteride] + CCCCNC(=O)OCC#CI [3-iodo-2-propynyl butylcarbamate (IPBC)],84.2 ± 7.9%,87.5 ± 6.7%
Cc1cn([C@H]2C=C[C@@H](CO)O2)c(=O)[nH]c1=O [Stavudine] + CCCCNC(=O)OCC#CI [3-iodo-2-propynyl butylcarbamate (IPBC)],98.5 ± 15%,97.6 ± 9.5%
"CN1CCC2(C)c3cc(O)ccc3N(C)C12 (single isomer, unassigned; (-)) [(-)-Eseroline fumarate salt] + CCCCNC(=O)OCC#CI [3-iodo-2-propynyl butylcarbamate (IPBC)]",85 ± 4.9%,90.6 ± 2.1%
CN[C@@H]1C[C@@H](c2ccc(Cl)c(Cl)c2)c2ccccc21 [Indatraline hydrochloride] + CCCCNC(=O)OCC#CI [3-iodo-2-propynyl butylcarbamate (IPBC)],29.4 ± 4.9%,79.5 ± 1.7%
CC(C)(C)NC[C@H](O)c1ccc(O)c(CO)c1 [Levalbuterol hydrochloride] + CCCCNC(=O)OCC#CI [3-iodo-2-propynyl butylcarbamate (IPBC)],86.2 ± 2.4%,90.3 ± 2.6%
CN[C@H]1CC[C@@H](c2ccc(Cl)c(Cl)c2)c2ccccc21 [Sertraline] + CCCCNC(=O)OCC#CI [3-iodo-2-propynyl butylcarbamate (IPBC)],30.8 ± 4.1%,82.5 ± 2%
Nc1ncn(C2OC(CO)C(O)C2O)c(=O)n1 (stereo unspecified) [Azacytidine-5] + CCCCNC(=O)OCC#CI [3-iodo-2-propynyl butylcarbamate (IPBC)],67.2 ± 3%,91.9 ± 1.1%
CN(C)CCN(Cc1ccccc1)c1ccccn1 [Tripelennamine hydrochloride] + CCCCNC(=O)OCC#CI [3-iodo-2-propynyl butylcarbamate (IPBC)],95 ± 3.5%,95.2 ± 1.9%
Oc1c(I)cc(Cl)c2cccnc12 [Clioquinol] + CCCCNC(=O)OCC#CI [3-iodo-2-propynyl butylcarbamate (IPBC)],11.4%,5.66 ± 0.21%
CC(C)(C)NCC(O)c1ccc(O)c(CO)c1 (stereo unspecified) [Salbutamol] + CCCCNC(=O)OCC#CI [3-iodo-2-propynyl butylcarbamate (IPBC)],85.93 ± 0.16%,93 ± 0.94%

SMILES,growth yield (40 h),growth yield (72 h)
CC[C@H]1OC(=O)[C@H](C)[C@@H](O[C@H]2C[C@@](C)(OC)[C@@H](O)[C@H](C)O2)[C@H](C)[C@@H](O[C@@H]2O[C@H](C)C[C@H](N(C)C)[C@H]2O)[C@](C)(O)C[C@@H](C)C(=O)[C@H](C)[C@@H](O)[C@]1(C)O [Erythromycin] + CCCCNC(=O)OCC#CI [3-iodo-2-propynyl butylcarbamate (IPBC)],45.3 ± 0.79%,50.8 ± 0.84%
CC[C@H]1OC(=O)[C@H](C)[C@@H](O[C@H]2C[C@@](C)(OC)[C@@H](O)[C@H](C)O2)[C@H](C)[C@@H](O[C@@H]2O[C@H](C)C[C@H](N(C)C)[C@H]2O)[C@](C)(O)C[C@@H](C)CN(C)[C@H](C)[C@@H](O)[C@]1(C)O [Azithromycin] + CCCCNC(=O)OCC#CI [3-iodo-2-propynyl butylcarbamate (IPBC)],108.7 ± 0.95%,106 ± 0.32%
Oc1c(Cl)cc(Cl)c2cccnc12 [Chloroxine] + CCCCNC(=O)OCC#CI [3-iodo-2-propynyl butylcarbamate (IPBC)],1.27 ± 0.95%,1.89 ± 0.21%
OCc1cc(C(O)CNCCCCCCOCCCCc2ccccc2)ccc1O (stereo unspecified) [Salmeterol] + CCCCNC(=O)OCC#CI [3-iodo-2-propynyl butylcarbamate (IPBC)],34.9 ± 1.6%,75.1 ± 3.4%
Cc1cccc(C)c1NC1=NCCCS1 [Xylazine] + CCCCNC(=O)OCC#CI [3-iodo-2-propynyl butylcarbamate (IPBC)],84.3 ± 4.3%,88.8 ± 2.8%
CO/N=C(\C(=O)N[C@@H]1C(=O)N2C(C(=O)O)=C(COC(N)=O)CS[C@H]12)c1ccco1 [Cefuroxime sodium salt] + CCCCNC(=O)OCC#CI [3-iodo-2-propynyl butylcarbamate (IPBC)],92.13 ± 0.64%,92.2 ± 2%
CCn1cc(C(=O)O)c(=O)c2cc(F)c(N3CCNCC3)nc21 [Enoxacin] + CCCCNC(=O)OCC#CI [3-iodo-2-propynyl butylcarbamate (IPBC)],83.9 ± 1.6%,87 ± 1.5%
Nc1c2ccccc2nc2ccccc12 [Aminacrine] + CCCCNC(=O)OCC#CI [3-iodo-2-propynyl butylcarbamate (IPBC)],85.5 ± 5.4%,96.3 ± 3.4%
CCN1CC(CCN2CCOCC2)C(c2ccccc2)(c2ccccc2)C1=O (stereo unspecified) [Doxapram hydrochloride] + CCCCNC(=O)OCC#CI [3-iodo-2-propynyl butylcarbamate (IPBC)],88.6 ± 1.3%,91.14 ± 0.32%
COc1cc([C@@H]2c3cc4c(cc3[C@H](O)[C@H]3COC(=O)[C@H]23)OCO4)cc(OC)c1OC [Podophyllotoxin] + CCCCNC(=O)OCC#CI [3-iodo-2-propynyl butylcarbamate (IPBC)],104 ± 6.3%,102 ± 4.5%
CC(C(=O)O)c1ccc2c(c1)Cc1cccnc1O2 (stereo unspecified) [Pranoprofen] + CCCCNC(=O)OCC#CI [3-iodo-2-propynyl butylcarbamate (IPBC)],92 ± 8.7%,90.6 ± 3.8%
CCCCS(=O)(=O)N[C@@H](Cc1ccc(OCCCCC2CCNCC2)cc1)C(=O)O [Tirofiban hydrochloride] + CCCCNC(=O)OCC#CI [3-iodo-2-propynyl butylcarbamate (IPBC)],85.5 ± 1.9%,91.3 ± 0.94%
COc1ccnc(C[S+]([O-])c2nc3cc(OC(F)F)ccc3[nH]2)c1OC (stereo unspecified) [Pantoprazole sodium] + CCCCNC(=O)OCC#CI [3-iodo-2-propynyl butylcarbamate (IPBC)],73.5 ± 2.4%,98.9 ± 0.94%
"Cc1c(O)c(=O)n(-c2ccccc2)n1C [Antipyrine, 4-hydroxy] + CCCCNC(=O)OCC#CI [3-iodo-2-propynyl butylcarbamate (IPBC)]",91.5 ± 2.2%,92.2 ± 1.4%
Cc1ccc(-c2ncc(Cl)cc2-c2ccc(S(C)(=O)=O)cc2)cn1 [Etoricoxib] + CCCCNC(=O)OCC#CI [3-iodo-2-propynyl butylcarbamate (IPBC)],88.79 ± 0.48%,91.14 ± 0.73%
CO[C@@]1(NC(=O)C(C(=O)O)c2ccc(O)cc2)C(=O)N2C(C(=O)O)=C(CSc3nnnn3C)CO[C@@H]21 (stereo partly specified) [Moxalactam disodium salt] + CCCCNC(=O)OCC#CI [3-iodo-2-propynyl butylcarbamate (IPBC)],97.1 ± 14%,96 ± 7.7%
CN(C)CCCSC(=N)N [Dimaprit dihydrochloride] + CCCCNC(=O)OCC#CI [3-iodo-2-propynyl butylcarbamate (IPBC)],93.9 ± 6.5%,95.8 ± 4.3%
Cc1c(N(C)CS(=O)(=O)O)c(=O)n(-c2ccccc2)n1C [Dipyrone] + CCCCNC(=O)OCC#CI [3-iodo-2-propynyl butylcarbamate (IPBC)],92.4 ± 6.7%,87.9 ± 5.2%
CC(C)(CO)C(O)C(=O)NCCCO (stereo unspecified) [Panthenol (D)] + CCCCNC(=O)OCC#CI [3-iodo-2-propynyl butylcarbamate (IPBC)],87.2 ± 0.48%,90.09 ± 0.52%
